# Reference: PubChem BioAssay AID602254 (Broad Institute, 2012)
# Fewer than 10 of roughly 1,000 compounds were called active.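 Rule for the calls: active = fitted half-maximal concentration no higher than twice the top valid tested dose, with signal falling; inconclusive = flat curve with 30 to 70% inhibition, or poor fit; inactive = the rest.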 A selection follows. Measured potencies and affinities stand elsewhere.
# Molecular target: Golgi-associated PDZ and coiled-coil motif-containing protein (Homo sapiens) (UniProt Q9HD26)
# Assay: blockers of CAL PDZ–TMR peptide complex – biochemical, fluorescence polarization, untagged CAL PDZ, cherry-pick, set 2, dose response (AID 602254);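 note: 0% = DMSO neutral control and -100% = unlabeled peptide PRC23 positive control; more negative means stronger blocking of peptide binding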
# Conditions: Purified CAL PDZ; series mostly up to 60 µM; activity change, negative = inhibition: at the top concentration
row,Compound,"activity change, negative = inhibition"
1,COc1ccc(CC(=O)Nc2ccc(S(=O)(=O)Nc3cc(C)on3)cc2)cc1,2.22% (inactive)
2,COc1ccccc1N1CCN(/N=C/c2ccc(O)cc2O)CC1,-1.14% (inactive)
3,O=C(Nc1ccnn1C1CCN(CC2CC=CCC2)CC1)c1ccccc1Cl (centres undefined),-1.42% (inactive)
4,COc1cccc(NC(=O)c2ccc3nsnc3c2)c1,1.47% (inactive)
5,O=C(NCCCN1CCOCC1)c1ccc2c(c1)N(Cc1ccccc1)CCS2,7.62% (inactive)
6,Cc1ccc(NC(=O)COc2ccccc2C(=O)NCCc2ccccc2)cc1,1.91% (inactive)
7,O=C(COC(=O)c1ccc(NC(=O)C2CC=CCC2C(=O)O)cc1)c1ccccc1 (centres undefined),4.39% (inactive)
8,CCOC(=O)c1c(NC(=O)C2CCCCC2)sc2c1CCN(CC)C2,-0.655% (inactive)
9,COc1ccc(CNc2ccc(-c3ccccc3OC)nn2)cc1,7.46% (inactive)
10,CN(C(=O)c1cccc(C(F)(F)F)c1)C1CCCc2ccccc21 (centres undefined),-1.53% (inactive)
11,Cc1n[nH]c(C)c1CCN(C)Cc1cn(C)nc1-c1ccc2c(c1)OCCO2,0.263% (inactive)
12,COc1ccc(NC(=O)CC(CC(=O)O)c2cc(OC)c(OC)c(OC)c2)cc1 (centres undefined),1.78% (inactive)
13,Cc1ccc(NC(=S)N(CCCN2CCCC2)Cc2cccn2Cc2ccc(Cl)cc2)cc1C,7.5% (inactive)
14,O=C1CN(C(=O)COc2ccc(F)cc2Br)c2ccccc2N1,-1.17% (inactive)
15,O=C(C1CC1)N1CCc2cc(S(=O)(=O)N3CCOCC3)ccc21,2.05% (inactive)
16,CS(=O)(=O)c1ccc(C(=O)NC2CCCc3ccccc32)cc1 (centres undefined),4.04% (inactive)
17,COC(=O)c1ccccc1NC(=S)N1CCN(C2CCCCC2)CC1,0.591% (inactive)
18,Cc1ccccc1NC(=O)c1ccc(NC(=O)C2CCCO2)cc1 (centres undefined),-2.35% (inactive)
19,CC(NC(=S)NC(=O)c1ccccc1Br)c1ccccc1 (centres undefined),1.12% (inactive)
20,COc1ccc(OC)c(-c2csc(NC(=O)c3ccc4c(c3)OCO4)n2)c1,0.356% (inactive)
21,CCN(Cc1cnn(C)c1)C(=O)C1CCC(=O)N(CCc2ccc(OC)cc2)C1 (centres undefined),0.165% (inactive)
22,CC(=O)Nc1sc(NC(=O)c2ccc(C)cc2)nc1-c1cccs1,-1.3% (inactive)
23,O=C(CNC(=O)c1ccccc1Cl)N/N=C/c1ccc2c(c1)OCO2,1.37% (inactive)
24,O=C(NCCc1ccccc1F)c1ccc2c(c1)OCCO2,2.65% (inactive)
25,CCc1nnc(NS(=O)(=O)c2ccc(N3C(=O)c4ccccc4C3=O)cc2)s1,1.69% (inactive)
26,Cc1cccc(NC(=O)CCNC(=O)c2ccc(Br)cc2)c1,-2.95% (inactive)

row,Compound,"activity change, negative = inhibition"
1,COc1ccc(CCNS(=O)(=O)c2ccccc2)cc1OC,-8.76% (inactive)
2,COC(=O)c1cc(S(=O)(=O)NCCN2CCN(c3ccccc3F)CC2)c[nH]1,0.413% (inactive)
3,CCOC(=O)N1CCN(C(=O)c2ccc3c(=O)n(-c4ccc(OC)cc4OC)c(=S)[nH]c3c2)CC1,1.69% (inactive)
4,COc1ccccc1/C=N/NC(=O)c1ccc2c(c1)OCO2,2.16% (inactive)
5,COc1ccccc1C(=O)Nc1cccc2nc(C)ccc12,0.557% (inactive)
6,Cc1ccc(N(C)C(=O)C2CCCN2S(=O)(=O)c2cccc3nsnc23)cc1 (centres undefined),0.114% (inactive)
7,O=C(Nc1ccc(F)cc1)C1CCCN1S(=O)(=O)c1cccc2nsnc12 (centres undefined),1.12% (inactive)
8,O=C(Nc1cccc(O)c1)c1ccc(NC(=O)C2CCCO2)cc1 (centres undefined),0.422% (inactive)
9,CC(=O)Nc1ccc(NC(=O)COC(=O)COc2ccc3ccccc3c2)cc1,-1.38% (inactive)
10,COc1ccccc1CNC(=O)COC(=O)CC1CC2CCC1C2 (centres undefined),5.21% (inactive)
11,Cc1ccc(S(=O)(=O)Nc2c(C)n(C)n(-c3ccccc3)c2=O)cc1,-1.36% (inactive)
12,C=CC(=O)NCc1ccc(-c2csnn2)cc1,-0.734% (inactive)
13,CC(=O)NC(Cc1ccccc1)C(C)=O (centres undefined),-0.274% (inactive)
14,CCSc1nnc(NC(=O)CN2C(=O)NC3(CCCC3)C2=O)s1,-1.53% (inactive)
15,COc1ccc(NC2CCCN(C(=O)c3csc(C(C)C)n3)C2)cc1 (centres undefined),-1.33% (inactive)
16,O=C1OC(CO)CN1Cc1ccccc1 (centres undefined),-3.64% (inactive)
17,O=S1(=O)c2c(F)cccc2OC(COCc2ccccc2)CN1C1CCCC1 (centres undefined),9.91% (inactive)
18,Cc1ccc(C)c(N(CC(=O)N2CCCC2)S(C)(=O)=O)c1,6.46% (inactive)
19,COc1ccc(NC(=O)n2ncc3c(C)cccc32)cc1,2.29% (inactive)
20,O=C(O)c1c(-c2ccc(Cl)cc2)cn2ccccc12,-0.658% (inactive)
21,O=C(NCc1ccncc1)C(=O)N/N=C/c1ccccn1,-0.098% (inactive)
22,O=C(COC(=O)COc1ccc(Br)cc1)NCC1CCCO1 (centres undefined),-4.89% (inactive)
23,CCCCN1CC(COCc2ccccc2)Oc2cccc(F)c2S1(=O)=O (centres undefined),0.998% (inactive)
24,COc1ccccc1C(=O)Nc1ccc2c(c1)nc(CN1CCCCC1)n2C,3.14% (inactive)
25,COC(=O)Cc1ccc(NC(=S)Nc2cccc(C)n2)cc1,2.44% (inactive)
26,O=C(CN1CCC(n2nnc3cc(C(F)(F)F)ccc32)CC1)Nc1ccc2c(c1)OCCO2,-1.87% (inactive)

row,Compound,"activity change, negative = inhibition"
1,CCOC(=O)C(/C=N/c1cc(C)nn1-c1ccccc1)=C(\C)O,3.31% (inactive)
2,CCc1ccc(C(=O)NNC(=O)c2c(CC)noc2C)cc1,-3.88% (inactive)
3,COc1ccc(/C=N/N2CCN(Cc3ccc(C)cc3)CC2)cc1Br,1.63% (inactive)
4,Cc1ccc(C(=O)NN2C(=O)c3ccc(S(=O)(=O)c4ccc(C(=O)O)cc4)cc3C2=O)cc1,-1.61% (inactive)
5,CC(C)CNC(=O)NC(=O)COC(=O)COc1ccc(Cl)cc1Cl,1.9% (inactive)
6,COc1ccccc1C(=O)Oc1ccccc1C(=O)Nc1ccccc1,-11.9% (inactive)
7,Cc1ccc2nc(NC(=O)COC(=O)c3ccncc3)sc2c1,2.09% (inactive)
8,O=C(O)Cc1sc(-c2ccc(Cl)cc2)nc1-c1ccccc1,3.43% (inactive)
9,Cc1noc(C)c1COc1cccc(C(=O)OC(C)C#N)c1 (centres undefined),-4% (inactive)
10,COc1ccc(CN2CCNC(=O)C2CC(=O)NC2CCCCCCC2)cc1OC (centres undefined),1.79% (inactive)
11,CCC(C)(C(=O)NC1CCCCC1)N(C)C(=O)c1ccccn1 (centres undefined),0.953% (inactive)
12,Cc1cc(CN(C)C(=O)C2CCC(=O)N(CCc3cccc(F)c3)C2)on1 (centres undefined),-0.419% (inactive)
13,Cc1onc(-c2c(Cl)cccc2Cl)c1C(=O)N1CCN(c2ncccn2)CC1,2.53% (inactive)
14,CC(C)c1ccc(S(=O)(=O)N2CCN(C(=O)c3cccc(F)c3)CC2)cc1,4.73% (inactive)
15,Cc1ccc(/C=N/N(C)S(=O)(=O)c2ccc(C)cc2)cc1,-0.427% (inactive)
16,CCOc1ccc(NC(=O)CCN2CCN(S(=O)(=O)c3ccc(F)cc3)CC2)cc1,-0.08% (inactive)
17,Cc1ccccc1C(=O)c1cccn1CC(=O)NCCC1=CCCCC1,0.05% (inactive)
18,COc1ccccc1NC(=O)C1CCN(C(=O)NCc2ccccc2)CC1,0.179% (inactive)
19,CCSc1ccccc1C(=O)NCCc1ccccc1,-8.58% (inactive)
20,COc1ccc(C)cc1NC(=O)Cn1c(=O)oc2ccccc21,-1.95% (inactive)
21,O=C(NNC(=O)C1CCC1)c1ccc(Br)cc1,-0.869% (inactive)
22,CC1CCN(C(=O)COc2ncnc3ccccc23)CC1,-1.92% (inactive)
23,COc1ccc(CCC(=O)Nc2ncc(C)s2)cc1OC,-1.11% (inactive)
24,CC(=O)Nc1ccc(NCC(=O)c2ccccc2)cc1,5.34% (inactive)
25,O=C(Oc1ccccc1)N1CCOCC1,0.207% (inactive)
26,CCCN1CCN(S(=O)(=O)c2ccc3c(c2)CCC(=O)N3)CC1,-0.697% (inactive)

row,Compound,"activity change, negative = inhibition"
1,COC(=O)c1c(NC(=O)CN(C)CC(=O)Nc2ccc(C)cc2)sc2c1CCC(C)C2 (centres undefined),0.538% (inactive)
2,CCOC(=O)Cn1c(=O)oc2cc(S(=O)(=O)N(C)Cc3ccccc3)ccc21,-0.806% (inactive)
3,CC(C)Oc1cccc(C(=O)C2CCCN(C(=O)CCn3cnnn3)C2)c1 (centres undefined),0.618% (inactive)
4,CC1CCC(NC(=O)c2nn(C)c3c2CSc2ccccc2-3)CC1 (centres undefined),-0.08% (inactive)
5,CCOC(=O)c1ccc(S(=O)(=O)NCC(C)(C)N2CCOCC2)cc1,0.845% (inactive)
6,c1ccc(CN2CCCC3(CCCN(Cc4nc(COc5ccccc5)no4)C3)C2)cc1 (centres undefined),-0.026% (inactive)
7,O=C(COc1ccc(Cl)cc1)Nc1cc(NC(=O)COc2ccc(Cl)cc2)cc(C(=O)O)c1,9.23% (inactive)
8,CN(Cc1cnccn1)Cc1nc(Cc2ccccc2F)no1,0.187% (inactive)
9,CCCNC(=O)C1CCC(CNS(=O)(=O)c2ccc3c(c2)CC(C)N3C(C)=O)CC1 (centres undefined),0.309% (inactive)
10,Fc1ccc(Cn2cc(C(=S)N3CCOCC3)c3ccccc32)cc1,0.943% (inactive)
11,CCC(=O)N1CCc2cc(Br)cc(S(=O)(=O)N3CCCCC3CC)c21 (centres undefined),-1.65% (inactive)
12,CC1CCN(Cc2nnnn2CCCC(=O)NCCc2cnn(C)c2)CC1,-1.37% (inactive)
13,Cc1ccc(O)c(-c2cc(-c3cccc(Br)c3)n[nH]2)c1,0.711% (inactive)
14,C=CCc1ccc(OCCCCN2CC(C)OC(C)C2)c(OC)c1 (centres undefined),0.21% (inactive)
15,Cc1noc(NS(=O)(=O)c2ccc(NC(=O)c3ccc(N(C)C)cc3)cc2)c1C,-0.732% (inactive)
16,Cc1ccc(NC(=O)CN(C)C(=O)COc2cccc3ccc(C)nc23)cc1,-0.235% (inactive)
17,COc1ccc(-c2[nH]ncc2CNC(C)CCn2cccn2)cc1F (centres undefined),-0.462% (inactive)
18,Cc1ccc(N2CCN(CCCCN3C(=O)C4CCCN4C3=O)CC2)cc1 (centres undefined),-1.07% (inactive)
19,COc1ccc(-c2csc(N3C(=O)CNC3=S)n2)cc1,-9.99% (inactive)
20,CCN1CCCc2cc(CN(CCN3CCOCC3)C(=S)Nc3cccc(C)c3)ccc21,1.91% (inactive)
21,N#Cc1ccc(NC(=O)NN2CCCCCC2)cc1,2.36% (inactive)
22,N/N=C(\c1ccccc1)c1cc(Br)ccc1N,1.57% (inactive)
23,COc1ccc(NC(=O)Oc2cc(C)ccc2C(C)C)cc1,-0.959% (inactive)
24,OCCCc1cn(Cc2ccccc2)c2ccccc12,-0.804% (inactive)
25,O=C(Cn1cccc1C(=O)c1ccccc1)NCc1ccccc1Cl,-3.87% (inactive)
26,CC(C)(C)c1cc(C(=O)NNc2cccc(Cl)c2)n(Cc2ccccc2)n1,-0.821% (inactive)

row,Compound,"activity change, negative = inhibition"
1,O=C(NCc1ccc(F)cc1)c1c2c(nc3ccccc13)CCN(Cc1ccccc1)C2,-1.25% (inactive)
2,CC(C)CC1NC(=O)N(CC(=O)N(C)C2CCCCC2)C1=O (centres undefined),-0.87% (inactive)
3,N#Cc1c(N)c(C#N)c(-c2ccc(O)cc2)c2c1CCCC2,-0.315% (inactive)
4,Cc1cccc(C)c1NC(=S)NC(C)(C)CO,1.29% (inactive)
5,CC(C)(C)OC(=O)n1cc(C(=O)c2ccccc2O)cn1,1.29% (inactive)
6,Cc1cc(Nc2ccccc2Cl)nc(-c2ccccc2O)n1,1.86% (inactive)
7,CN(C)CCCNC(=S)Nc1ccc(Oc2ccccc2)cc1,-9.71% (inactive)
8,COC(=O)c1ccc(NC(=S)Nc2cccc(C)n2)cc1,-2.33% (inactive)
9,Cc1cc(C)nc(NCC(O)CNc2ccccc2C)n1 (centres undefined),2.94% (inactive)
10,Cc1ccc(Cl)c(NC(=O)COC(=O)C2CCC2)c1Cl,-2.31% (inactive)
11,COC(=O)c1cc2ccsc2n1Cc1cccc(F)c1,1.78% (inactive)
12,O=S(=O)(NC1CCCC1)c1ccc(-n2cnnn2)cc1,0.658% (inactive)
13,COc1ccc(Cl)cc1C(=O)NNC(=O)CNC(=O)c1ccc(C)s1,-0.888% (inactive)
14,COc1ccc(CCNS(=O)(=O)c2ccc(-n3cnnn3)c(OC)c2)cc1OC,1.4% (inactive)
15,COc1ccccc1C(=O)NC(CCSC)C(=O)NC1CC1 (centres undefined),4.47% (inactive)
16,COc1ccc(OCCSc2nnc(C(C)NC(=O)c3ccccc3F)n2C)cc1 (centres undefined),-3.42% (inactive)
17,COc1ccc(NC(=O)Nc2nnc(C(C)(C)C)s2)cc1,-1.28% (inactive)
18,CCSc1nnc(NC(=O)CCNC(=O)c2ccccc2Cl)s1,-1.72% (inactive)
19,O=C(CNC(=O)CNC(=O)c1ccc(Cl)cc1Cl)NCc1cccc(Cl)c1,-0.331% (inactive)
20,O=C(O)CC(CNC(=O)C1CCCN1C(=O)OCc1ccccc1)c1ccccc1 (centres undefined),-2.42% (inactive)
21,CC(=O)c1cc(Cl)ccc1OCC(=O)Nc1cccc(S(=O)(=O)N2CCCC2)c1,6.73% (inactive)
22,O=C(COc1ccc2c(c1)OCO2)Nc1nccs1,1.01% (inactive)
23,COC(=O)c1ccc(CN2C(=O)c3ccccc3S2(=O)=O)cc1,-0.049% (inactive)
24,CCc1nnc(NC(=O)c2cc(S(=O)(=O)N3CCCCC3)ccc2C)s1,1.84% (inactive)
25,COC(=O)c1cc(S(=O)(=O)N2CCCC(C)C2)c[nH]1 (centres undefined),1.02% (inactive)
